Measured values from PubChem BioAssay.
Unmarked numbers belong to inactive results. The source made the active and inactive calls.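 Rule for the calls: active = compounds that lower viability of the colon cancer cells in the luminescence readout, with no numeric limit stated; inactive = the rest.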

assay: CellTiter-Glo luminescent readout of SW480 viability loss, NPC library primary (AID 1117343); conditions: CellTiter-Glo luminescence; at 20 µM (top of the series)

Row | Structure (SMILES) | viability decrease (inhibition)
1 | NS(=O)(=O)c1cc(-c2nn[nH]n2)c(NCc2cccs2)cc1Cl | 2.3%
2 | CCCCNC(=O)NS(=O)(=O)c1ccc(N)cc1 | 27.3%
3 | CCCC(CCC)C(N)=O | 25.7%
4 | COc1ccc(CC2c3cc(OC)c(OC)cc3CCN2CCC(=O)OCCCCCOC(=O)CCN2CCc3cc(OC)c(OC)cc3C2Cc2ccc(OC)c(OC)c2)cc1OC (centres undefined) | 39.7%
5 | CC1(C)OC(=O)Nc2ccc(Br)cc21 | 20.9%
6 | COC(=O)C1=C(C)NC(COC(N)=O)=C(C(=O)OC(C)C)C1c1cccc(Cl)c1Cl (centres undefined) | 123% (active)
7 | CCO[C@@H]1O[C@H](C(COCc2ccccc2)OCc2ccccc2)[C@H](OCc2ccccc2)[C@H]1O (some centres undefined) | 63.5% (active)
8 | Oc1cn2c(n1)Nc1ccc(Cl)c(Cl)c1C2 | -21.9%
9 | NC(=Nc1ccccc1)Nc1ccccc1 | 77.3% (active)
10 | CCOC(=O)OCC/C(SC(=O)OCC)=C(\C)N(C=O)Cc1cnc(C)nc1N | -22.7%
11 | CC(C)C(=O)Nc1cccc(C(F)(F)F)c1 | -24.6%
12 | C/C(=C(\CCO)SS/C(CCO)=C(\C)N(C=O)Cc1cnc(C)nc1N)N(C=O)Cc1cnc(C)nc1N | -11.8%
13 | COc1cc(C(=S)N2CCOCC2)cc(OC)c1OC | 9.6%
14 | CC(C)(C)c1cc(C=O)cc(C(C)(C)C)c1O | -22.1%
15 | O=c1[nH]c(=O)n([C@H]2O[C@H](CO)[C@@H](O)[C@@H]2O)cc1/C=C\Br | -23.9%
16 | Cc1c(F)cc2c(=O)c(C(=O)O)cn3c2c1CCC3C (centres undefined) | -16.3%
17 | CC(=O)Oc1ccc(C2(c3ccc(OC(C)=O)cc3)Oc3ccccc3NC2=O)cc1 | 60.2% (active)
18 | COc1ccnc2c1CCCCC2S(=O)c1nc2ccccc2[nH]1 (centres undefined) | 31.6%
19 | CCN(CC)C(=O)C1CN2CCc3cc(OC)c(OC)cc3C2CC1OC(C)=O (centres undefined) | 6.1%
20 | CCOC(=O)Cn1cccc1-c1nc(-c2ccc(OC)cc2)c(-c2ccc(OC)cc2)s1 | 88.2% (active)

Row | Structure (SMILES) | viability decrease (inhibition)
21 | N#C/C(=C1/SC[C@@H](c2ccc(Cl)cc2Cl)S1)n1ccnc1 | 116% (active)
22 | NC(=O)COCCN1CCN(C(c2ccccc2)c2ccc(Cl)cc2)CC1 (centres undefined) | -24.9%
23 | O=C(CCCN1CCN(c2ccc(F)cc2)CC1)NC1c2ccccc2CSc2ccccc21 (centres undefined) | 27.4%
24 | Cc1ccc(C(=O)C(=O)O)cc1C | 17.4%
25 | CN1[C@@H]2CC[C@H]1CC(NC(=O)n1c(=O)[nH]c3ccccc31)C2 (some centres undefined) | 5.3%
26 | CCOc1cc(OCC)c(C(=O)CCC(=O)O)cc1OCC | 0.4%
27 | Cc1cc(NS(=O)(=O)c2ccc(N)cc2)nc(C)n1 | 55% (active)
28 | c1ccc2c(c1)CCc1ccccc1N2 | -16.7%
29 | CCOC(=O)C(=O)CCc1ccccc1 | -2.4%
30 | O=C(O)Cc1ccc2c(c1)C(=O)c1ccccc1CO2 | -5.2%
31 | CN[C@H](CC(C)C)C(=O)N[C@H]1C(=O)N[C@@H](CC(N)=O)C(=O)N[C@H]2C(=O)N[C@H]3C(=O)N[C@H](C(=O)N[C@H](C(=O)O)c4cc(O)cc(O)c4-c4cc3ccc4O)[C@H](O)c3ccc(c(Cl)c3)Oc3cc2cc(c3O[C@@H]2OC(CO)[C@@H](O)[C@H](O)[C@@H]2O[C@H]2C[C@](C)(N)[C@H](O)[C@H](C)O2)Oc2ccc(cc2Cl)[C@H]1O (some centres undefined) | 5%
32 | Oc1cccc(-c2c3nc(c(-c4cccc(O)c4)c4ccc([nH]4)c(-c4cccc(O)c4)c4nc(c(-c5cccc(O)c5)c5ccc2[nH]5)CC4)C=C3)c1 | 141% (active)
33 | CCC(CN)=C(c1ccccc1)c1ccccc1 | 92% (active)
34 | CC(C)=CCC/C(C)=C/CC/C(C)=C/C(=O)OCC(=O)[C@@]1(O)CC[C@H]2[C@@H]3CCC4=CC(=O)C=C[C@]4(C)[C@H]3[C@@H](O)C[C@@]21C | 86.2% (active)
35 | NNc1nnc(NN)c2ccccc12 | 22.7%
36 | COc1cccc(CCc2ccccc2OCC(CN(C)C)OC(=O)CCC(=O)O)c1 (centres undefined) | 87.5% (active)
37 | CC(C)(Oc1ccc(Cl)cc1)C(=O)OCCCOC(=O)C(C)(C)Oc1ccc(Cl)cc1 | 8.9%
38 | C/C=C/c1ccc(O)c(OC)c1 | 51.6% (active)
39 | Cc1ccccc1C(=O)Nc1ccc(C(=O)N2CCCC(N(C)C)c3ccccc32)cc1 (centres undefined) | 80.2% (active)
